Source: PubChem BioAssay (Tox21)
Inconclusive results are not listed. Activity calls are given as the source filed them. Unless noted, calls follow the shape of the dose curve; as a rule, active = well fitted curve in the direction sought with a large enough effect in the repeat runs; inconclusive = weak or mixed curves; inactive = no such curve, though single readings can be large; an effect the other way counts as inactive or inconclusive.

How the values were obtained:
[1] = biological target: Acetylcholinesterase (Homo sapiens) (UniProt P22303); experiment: Acetylcholinesterase (AChE) small molecule antagonists: enzyme-based qHTS assay (AID 1347397; calls by dose curve; also: nearly all actives have a fitted effect of over 55% in size; also: potency is read from the fitted curve at half-maximal effect); conditions: Potency: AChE enzyme activity inhibition; outcome: AChE enzyme activity inhibition
Sequence of Acetylcholinesterase (Homo sapiens) (P22303 whole entry, looked up): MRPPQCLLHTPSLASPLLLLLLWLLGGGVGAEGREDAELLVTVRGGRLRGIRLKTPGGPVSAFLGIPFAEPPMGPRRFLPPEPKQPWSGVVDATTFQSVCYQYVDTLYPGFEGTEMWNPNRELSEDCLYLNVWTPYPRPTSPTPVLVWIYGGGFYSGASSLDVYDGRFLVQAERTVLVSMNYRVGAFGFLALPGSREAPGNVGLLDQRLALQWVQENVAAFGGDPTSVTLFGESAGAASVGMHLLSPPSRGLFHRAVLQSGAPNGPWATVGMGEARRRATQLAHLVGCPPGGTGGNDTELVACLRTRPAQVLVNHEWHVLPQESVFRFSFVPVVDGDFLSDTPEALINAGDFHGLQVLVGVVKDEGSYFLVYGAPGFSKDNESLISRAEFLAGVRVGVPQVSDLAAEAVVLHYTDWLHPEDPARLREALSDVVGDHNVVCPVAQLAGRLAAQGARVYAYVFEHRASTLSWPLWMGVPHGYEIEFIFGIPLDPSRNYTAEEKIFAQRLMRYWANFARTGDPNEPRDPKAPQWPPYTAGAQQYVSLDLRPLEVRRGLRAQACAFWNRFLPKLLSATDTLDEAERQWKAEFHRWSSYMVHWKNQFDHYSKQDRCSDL
Method in brief: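 Absorbance-based detection of thiocholine with DTNB served as the read-out. Recombinant human AChE was exposed to compound for 30 min at RT before a 10 min RT incubation with acetylthiocholine.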

[2] = biological target: Acetylcholinesterase (Homo sapiens) (UniProt P22303); experiment: Acetylcholinesterase (AChE) small molecule antagonists: fluorescence cell-based qHTS assay (AID 1347398; calls by dose curve; also: nearly all actives have a fitted effect of over 50% in size; also: potency is read from the fitted curve at half-maximal effect); conditions: Potency: AChE activity; outcome: AChE activity
Method in brief: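 Fluorimetric cell-based assay: intact SH-SY5Y cells, 30 min compound preincubation at 37 C, acetylthiocholine substrate with thiol probe Thiolite Green, 40 min RT development, fluorescence 490/520 nm.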

[3] = biological target: Acetylcholinesterase (Homo sapiens) (UniProt P22303); experiment: Acetylcholinesterase (AChE) small molecule antagonists: enzyme-based qHTS assay with human liver microsomes (AID 1347399; calls by dose curve; also: nearly all actives have a fitted effect of over 60% in size; also: potency is read from the fitted curve at half-maximal effect); conditions: Potency: qHTS inhibition; outcome: qHTS inhibition
Method in brief: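 Recombinant human AChE (50 mU/mL in the enzyme mix) and human liver microsomes (0.25 mg/mL final) were preincubated with compound and NADPH (0.25 mg/mL final) for 30 min at 37 C. Acetylthiocholine/DTNB was then added; thiocholine was read colorimetrically after 10 min at room temperature.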

[4] = biological target: Cytochrome P450 2D6 (Homo sapiens) (UniProt P10635); experiment: Cytochrome P450 Family 2 Subfamily D Member 6 (CYP2D6) small molecule antagonists: luciferase reporter qHTS assay (AID 1671196); also: nearly all actives have a fitted effect of over 50% in size; also: potency is read from the fitted curve at half-maximal effect
Sequence of Cytochrome P450 2D6 (Homo sapiens) (P10635 whole entry, looked up): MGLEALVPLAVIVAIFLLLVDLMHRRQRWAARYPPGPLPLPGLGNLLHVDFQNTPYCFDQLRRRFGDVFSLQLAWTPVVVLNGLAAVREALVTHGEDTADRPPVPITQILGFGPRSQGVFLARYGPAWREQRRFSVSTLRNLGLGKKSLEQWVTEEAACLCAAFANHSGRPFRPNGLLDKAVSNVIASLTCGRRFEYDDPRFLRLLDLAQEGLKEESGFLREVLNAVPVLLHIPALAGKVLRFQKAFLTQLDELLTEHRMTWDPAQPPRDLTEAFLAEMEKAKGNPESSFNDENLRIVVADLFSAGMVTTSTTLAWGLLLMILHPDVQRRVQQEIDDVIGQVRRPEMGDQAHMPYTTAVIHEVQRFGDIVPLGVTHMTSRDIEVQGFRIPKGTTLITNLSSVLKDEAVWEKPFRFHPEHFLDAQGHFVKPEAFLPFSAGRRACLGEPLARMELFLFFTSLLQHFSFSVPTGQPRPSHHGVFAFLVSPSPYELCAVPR
Method in brief: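 CYP2D6 enzyme–substrate mix was held with compound for 10 min at room temperature, then NADPH regeneration solution was added and the reaction ran 1 h at room temperature. Luciferin product was detected by luminescence after 20 min with detection reagent.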

[5] = biological target: Cytochrome P450 2C19 (Homo sapiens) (UniProt P33261); experiment: Cytochrome P450 Family 2 Subfamily C Member 19 (CYP2C19) small molecule antagonists: luciferase reporter qHTS assay (AID 1671197); also: nearly all actives have a fitted effect of over 65% in size; also: potency is read from the fitted curve at half-maximal effect
Sequence of Cytochrome P450 2C19 (Homo sapiens) (P33261 whole entry, looked up): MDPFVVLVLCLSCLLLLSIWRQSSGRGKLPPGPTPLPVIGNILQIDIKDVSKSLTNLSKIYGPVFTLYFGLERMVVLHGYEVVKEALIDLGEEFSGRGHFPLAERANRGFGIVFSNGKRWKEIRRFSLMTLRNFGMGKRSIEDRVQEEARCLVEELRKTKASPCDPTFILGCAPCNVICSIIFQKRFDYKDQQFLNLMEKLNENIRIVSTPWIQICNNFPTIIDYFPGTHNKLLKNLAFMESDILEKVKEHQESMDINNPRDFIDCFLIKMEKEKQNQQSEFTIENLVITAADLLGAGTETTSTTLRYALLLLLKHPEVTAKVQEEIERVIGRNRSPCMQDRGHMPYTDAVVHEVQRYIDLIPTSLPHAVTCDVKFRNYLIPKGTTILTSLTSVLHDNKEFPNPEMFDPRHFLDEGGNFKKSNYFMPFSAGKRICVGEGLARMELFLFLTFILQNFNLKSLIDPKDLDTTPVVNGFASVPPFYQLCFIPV
Method in brief: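 Light output is proportional to CYP2C19 activity: proluciferin substrate is converted to luciferin, then detected by a luciferin detection reagent that also stops the 1 h, 37C NADPH-driven reaction. Ketoconazole serves as positive control.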

[6] = biological target: Cytochrome P450 2C9 (Homo sapiens) (UniProt P11712); experiment: Cytochrome P450 Family 2 Subfamily C Member 9 (CYP2C9) small molecule antagonists: luciferase reporter qHTS assay (AID 1671198); also: nearly all actives have a fitted effect of over 50% in size; also: potency is read from the fitted curve at half-maximal effect
Sequence of Cytochrome P450 2C9 (Homo sapiens) (P11712 whole entry, looked up): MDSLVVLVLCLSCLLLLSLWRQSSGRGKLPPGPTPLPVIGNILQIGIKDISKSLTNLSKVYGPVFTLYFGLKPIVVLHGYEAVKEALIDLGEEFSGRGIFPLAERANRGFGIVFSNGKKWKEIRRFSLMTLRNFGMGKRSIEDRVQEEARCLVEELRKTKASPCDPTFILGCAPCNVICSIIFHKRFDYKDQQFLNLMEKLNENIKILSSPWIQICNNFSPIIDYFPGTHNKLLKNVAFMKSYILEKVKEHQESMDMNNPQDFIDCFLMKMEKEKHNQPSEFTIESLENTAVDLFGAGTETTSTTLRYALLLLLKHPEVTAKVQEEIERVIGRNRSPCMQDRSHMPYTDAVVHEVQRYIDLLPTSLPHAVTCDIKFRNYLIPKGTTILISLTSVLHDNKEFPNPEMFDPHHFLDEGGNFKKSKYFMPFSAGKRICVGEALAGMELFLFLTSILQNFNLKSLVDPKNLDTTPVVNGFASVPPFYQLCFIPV
Method in brief: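 Enzyme-substrate mix preincubated with compound 10 min at room temperature; reaction started with NADPH regeneration solution, 1 h 37C. Luminescent luciferin product read after 20 min detection reagent.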

[7] = biological target: Cytochrome P450 1A2 (Homo sapiens) (UniProt P05177); experiment: Cytochrome P450 Family 1 Subfamily A Member 2 (CYP1A2) small molecule antagonists: luciferase reporter qHTS assay (AID 1671199); also: nearly all actives have a fitted effect of over 50% in size; also: potency is read from the fitted curve at half-maximal effect
Sequence of Cytochrome P450 1A2 (Homo sapiens) (P05177 whole entry, looked up): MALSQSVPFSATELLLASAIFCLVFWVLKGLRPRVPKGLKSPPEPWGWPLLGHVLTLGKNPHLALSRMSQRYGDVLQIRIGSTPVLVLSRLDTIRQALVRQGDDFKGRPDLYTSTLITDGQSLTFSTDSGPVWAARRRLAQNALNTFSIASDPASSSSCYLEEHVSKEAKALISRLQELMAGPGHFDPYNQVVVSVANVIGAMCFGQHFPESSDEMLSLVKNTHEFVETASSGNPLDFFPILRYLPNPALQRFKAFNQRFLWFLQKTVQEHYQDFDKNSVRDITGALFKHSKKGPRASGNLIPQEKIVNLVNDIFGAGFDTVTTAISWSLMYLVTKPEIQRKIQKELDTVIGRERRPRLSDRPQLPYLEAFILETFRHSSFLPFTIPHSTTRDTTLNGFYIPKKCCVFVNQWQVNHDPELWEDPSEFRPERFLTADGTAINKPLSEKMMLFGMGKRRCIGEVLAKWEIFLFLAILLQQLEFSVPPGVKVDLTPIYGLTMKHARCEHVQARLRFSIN
Method in brief: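 Human CYP1A2 activity measured with a P450-Glo proluciferin substrate; compounds in DMSO preincubated 10 min at room temperature with enzyme-substrate mix, then NADPH regeneration system added for 1 h. Luciferin detection reagent, 20 min, luminescence read.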

[8] = biological target: Voltage-gated inwardly rectifying potassium channel KCNH2 (Homo sapiens) (UniProt Q12809); experiment: Human Ether-a-go-go-Related Gene (hERG) channel small molecule antagonists: fluorescence cell-based qHTS assay (AID 1671200)
Sequence of Voltage-gated inwardly rectifying potassium channel KCNH2 (Homo sapiens) (Q12809 whole entry, looked up): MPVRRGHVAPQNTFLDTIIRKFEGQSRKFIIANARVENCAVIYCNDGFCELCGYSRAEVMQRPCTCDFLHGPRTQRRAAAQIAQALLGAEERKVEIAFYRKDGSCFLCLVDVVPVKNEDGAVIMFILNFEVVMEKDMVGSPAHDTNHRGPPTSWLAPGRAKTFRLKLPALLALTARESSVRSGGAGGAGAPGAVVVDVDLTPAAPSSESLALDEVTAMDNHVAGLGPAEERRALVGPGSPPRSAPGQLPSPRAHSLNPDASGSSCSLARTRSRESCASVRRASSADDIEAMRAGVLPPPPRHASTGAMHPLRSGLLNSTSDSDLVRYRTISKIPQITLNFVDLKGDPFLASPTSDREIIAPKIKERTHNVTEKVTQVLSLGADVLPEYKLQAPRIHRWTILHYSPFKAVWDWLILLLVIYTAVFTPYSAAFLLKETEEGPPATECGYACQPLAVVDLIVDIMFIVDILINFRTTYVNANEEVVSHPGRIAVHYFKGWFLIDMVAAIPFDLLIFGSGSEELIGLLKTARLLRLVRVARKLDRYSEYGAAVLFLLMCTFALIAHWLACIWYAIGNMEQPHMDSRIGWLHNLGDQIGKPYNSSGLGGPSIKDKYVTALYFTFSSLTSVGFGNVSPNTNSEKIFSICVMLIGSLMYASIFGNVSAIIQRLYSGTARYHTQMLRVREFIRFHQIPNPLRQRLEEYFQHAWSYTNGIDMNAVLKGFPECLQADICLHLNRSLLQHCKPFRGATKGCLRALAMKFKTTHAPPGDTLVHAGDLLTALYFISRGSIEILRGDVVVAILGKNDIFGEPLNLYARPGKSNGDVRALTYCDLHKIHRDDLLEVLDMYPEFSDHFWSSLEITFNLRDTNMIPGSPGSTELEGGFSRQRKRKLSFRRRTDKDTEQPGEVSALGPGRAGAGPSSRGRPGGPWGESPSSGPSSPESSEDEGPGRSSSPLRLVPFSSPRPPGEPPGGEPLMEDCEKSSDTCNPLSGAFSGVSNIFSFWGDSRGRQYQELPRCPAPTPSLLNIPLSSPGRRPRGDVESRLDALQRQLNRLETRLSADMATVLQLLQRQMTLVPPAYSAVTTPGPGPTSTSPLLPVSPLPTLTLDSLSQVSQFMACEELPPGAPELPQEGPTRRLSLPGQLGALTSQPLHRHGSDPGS
Method in brief: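 hERG-U2OS cells plated overnight at 37 C, loaded with FluxOR II dye 1 h at RT in dark; after 10 min, thallium stimulus added. Fluorescence (480/540 nm) read kinetically for 2 min at 1 s intervals.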

[9] = biological target: Cytochrome P450 3A4 (Homo sapiens) (UniProt P08684); experiment: Cytochrome P450 Family 3 Subfamily A Member 4 (CYP3A4) small molecule antagonists: luciferase reporter qHTS assay (AID 1671201); also: nearly all actives have a fitted effect of over 50% in size; also: potency is read from the fitted curve at half-maximal effect
Sequence of Cytochrome P450 3A4 (Homo sapiens) (P08684 whole entry, looked up): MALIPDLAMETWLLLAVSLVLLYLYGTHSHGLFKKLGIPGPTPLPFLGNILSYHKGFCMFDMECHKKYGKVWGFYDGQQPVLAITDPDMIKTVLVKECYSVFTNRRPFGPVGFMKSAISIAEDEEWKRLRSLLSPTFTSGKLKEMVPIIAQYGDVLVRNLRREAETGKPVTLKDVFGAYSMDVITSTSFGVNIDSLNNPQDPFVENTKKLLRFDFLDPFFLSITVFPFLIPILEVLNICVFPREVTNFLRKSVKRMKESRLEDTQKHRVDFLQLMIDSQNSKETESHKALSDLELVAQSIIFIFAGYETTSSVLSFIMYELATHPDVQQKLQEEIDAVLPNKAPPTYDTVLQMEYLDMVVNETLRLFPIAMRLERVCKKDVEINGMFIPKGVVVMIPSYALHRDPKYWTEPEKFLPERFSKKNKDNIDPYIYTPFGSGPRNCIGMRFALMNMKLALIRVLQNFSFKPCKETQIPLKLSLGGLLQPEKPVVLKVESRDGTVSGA
Method in brief: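 P450-Glo CYP3A4 luminescent assay: compounds preincubated 10 min at room temperature with enzyme and proluciferin substrate, NADPH regeneration added, 1 h room-temperature reaction, stopped with luciferin detection reagent; luminescence read after 20 min. Ketoconazole positive control.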

Measured: Potency

CCOP(=S)(OCC)SCCl
active: [5] 35.6 µM | [6] 14.2 µM | [7] 25.2 µM | [9] 11.2 µM
inactive: all other assays above

CC(C)(C)NC[C@H](O)c1ccc(O)cc1Cl
active: [4] 30.9 µM
inactive: all other assays above

C#CCOC(=O)/C=C(C)/C=C/CC(C)CCCC(C)C (centres undefined)
active: [5] 79.6 µM | [6] 31.7 µM | [7] 28.3 µM
not listed: [8]
inactive: all other assays above

CCCOC(=O)Cc1ccc(OCC(=O)N(CC)CC)c(OC)c1
not listed: [9]
inactive: all other assays above

CC(C)NCC(O)c1ccc([N+](=O)[O-])cc1 (centres undefined)
active: [4] 27.5 µM
not listed: [8]
inactive: all other assays above

NNCc1ccccc1
inactive: [1] | [2] | [3]
active: [4] 11.5 µM | [5] 36.2 µM | [6] 45.6 µM | [7] 12.9 µM | [9] 32.3 µM

C=C1CC[C@@]2(O)[C@H]3Cc4ccc(O)c5c4[C@@]2(CCN3CC2CC2)[C@H]1O5
active: [4] 2.19 µM
inactive: all other assays above

N#CN
inactive: all assays above

ClC1=C(Cl)C2(Cl)C(CBr)CC1(Cl)C2(Cl)Cl (centres undefined)
not listed: [9]
inactive: all other assays above

CN=CNc1ccc(C)cc1C
inactive: all assays above

CC(=O)CN(CC(C)=O)N=O
not listed: [7]
inactive: all other assays above

CN1COCN(Cc2cnc(Cl)s2)/C1=N\[N+](=O)[O-]
not listed: [6] | [7]
inactive: all other assays above

NCCOS(=O)(=O)O
not listed: [7]
inactive: all other assays above

O=C(Cl)c1ccccc1
active: [5] 41.1 µM
not listed: [6]
inactive: all other assays above

CC(C)c1ccc(O)cc1
active: [7] 22.4 µM
not listed: [6]
inactive: all other assays above

CC(O)CCl (centres undefined)
not listed: [7]
inactive: all other assays above

Cc1cc(OC(=O)N(C)C)nn1C(=O)N(C)C
inactive: [6] | [8] | [9]
active: [1] 5.03 µM | [2] 1.26 µM | [3] 39.9 µM | [4] 31.7 µM | [5] 35.6 µM

Clc1nc(Cl)nc(Nc2ccccc2Cl)n1
active: [5] 79.6 µM
not listed: [6]
inactive: all other assays above

COc1ccccc1OC
active: [5] 79.6 µM
not listed: [7]
inactive: all other assays above

CCCCCCC1CCOC1=O (centres undefined)
active: [5] 39.9 µM
not listed: [7]
inactive: all other assays above

CCC1(c2ccccc2)C(=O)N(COC)C(=O)N(COC)C1=O
active: [5] 6.92 µM
not listed: [6] | [9]
inactive: all other assays above

COC(=O)[C@@H](N)CCCN/C(N)=N/[N+](=O)[O-]
not listed: [6] | [9]
inactive: all other assays above

CC(Cl)(Cl)Cl
not listed: [7]
inactive: all other assays above

CCNc1nc(Cl)nc(NC(C)(C)C)n1
active: [5] 35.6 µM | [7] 11.2 µM
not listed: [6]
inactive: all other assays above

N=C(N)[Se]
not listed: [7]
inactive: all other assays above

COC[C@@H](NC(C)=O)C(=O)NCc1ccccc1
not listed: [7] | [8]
inactive: all other assays above
